# Only a selection was taken, and hits are over-represented in it overall.
# DT40 TDP1 CPT: qHTS for Inhibitors of human tyrosyl-DNA phosphodiesterase 1 (TDP1): qHTS in cells in presence of CPT. 420,000 compounds, 12% hits. Potency, µM (doses to about 46.2 µM), without a hit: top-dose activity change, negative = growth inhibition, usual class: inhibitors. chicken DT40 Tdp1-/-;hTDP1 cells + 20 nM CPT, ATP luminescence, 48 h; note: potency is the fitted concentration of half-maximal effect; nearly all actives have a fitted effect of over 55% in size
#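 Cell growth measured by CellTiter-Glo luminescence after a minimum 48 h, 37 C compound exposure with 20 nM CPT in Tdp1-knockout DT40 cells stably expressing hTDP1, seeded 400/well; qHTS titration format.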
# DT40 TDP1 no CPT: qHTS for Inhibitors of human tyrosyl-DNA phosphodiesterase 1 (TDP1): qHTS in cells in absence of CPT; Potency, µM (series often up to 46.2 µM), inactives show top-dose activity change, negative = growth inhibition, actives largely listed as inhibitors; 420,000 compounds, 15% hits; AID 686978, 2013; DT40 Tdp1-/- hTDP1 cells, no CPT, ATP luminescence, 48 h; note: potency is the fitted concentration of half-maximal effect; nearly all actives have a fitted effect of over 55% in size
#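 DT40 Tdp1-/-;hTDP1 cells, no CPT (DMSO vehicle only), 400 cells/well; compounds pin-transferred; ≥48 hr, 37 °C; CellTiter-Glo 30 min RT dark, luminescence read.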
# HT1080NT lethal: qHTS for induction of synthetic lethality in tumor cells producing 2HG: qHTS for the HT-1080-NT fibrosarcoma cell line | Potency, µM (top dose mostly 46.1 µM), inactives show top-dose activity, negative = less viability, usual class: cytotoxic | HT-1080-NT fibrosarcoma viability, CellTiter-Glo ATP luminescence, 48 h | 360,000 compounds, 1.6% hits;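 note: NT is the 2HG producing partner of a matched IDH1 knockdown line; potency is the fitted concentration of half-maximal effect; 0% = DMSO-treated cells and -100% = media-only wells without cells; nearly all actives have a fitted effect of over 55% in size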
#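 Luminescent CellTiter-Glo readout after 48 hours of compound exposure at 37 degrees C defined viability of HT-1080-NT cells. Activity was normalized to DMSO wells and cell-free media wells; concentration-response curves were fitted and assigned curve classes.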
# 12-LOX inh: Primary qHTS assay for inhibitors of human arachidonate 12S-lipoxygenase (ALOX12): Round 2. Polyunsaturated fatty acid lipoxygenase ALOX12 (Homo sapiens), P18054. purified 12hLO, xylenol orange hydroperoxide absorbance. Potency, µM (doses to about 108 µM), for inactives: top-dose activity change, negative = inhibition, actives largely listed as inhibitors. 580,000 compounds, 1.1% hits. AID 1671190, 2021; note: potency is the fitted concentration of half-maximal effect
# Target sequence (P18054 whole entry, looked up): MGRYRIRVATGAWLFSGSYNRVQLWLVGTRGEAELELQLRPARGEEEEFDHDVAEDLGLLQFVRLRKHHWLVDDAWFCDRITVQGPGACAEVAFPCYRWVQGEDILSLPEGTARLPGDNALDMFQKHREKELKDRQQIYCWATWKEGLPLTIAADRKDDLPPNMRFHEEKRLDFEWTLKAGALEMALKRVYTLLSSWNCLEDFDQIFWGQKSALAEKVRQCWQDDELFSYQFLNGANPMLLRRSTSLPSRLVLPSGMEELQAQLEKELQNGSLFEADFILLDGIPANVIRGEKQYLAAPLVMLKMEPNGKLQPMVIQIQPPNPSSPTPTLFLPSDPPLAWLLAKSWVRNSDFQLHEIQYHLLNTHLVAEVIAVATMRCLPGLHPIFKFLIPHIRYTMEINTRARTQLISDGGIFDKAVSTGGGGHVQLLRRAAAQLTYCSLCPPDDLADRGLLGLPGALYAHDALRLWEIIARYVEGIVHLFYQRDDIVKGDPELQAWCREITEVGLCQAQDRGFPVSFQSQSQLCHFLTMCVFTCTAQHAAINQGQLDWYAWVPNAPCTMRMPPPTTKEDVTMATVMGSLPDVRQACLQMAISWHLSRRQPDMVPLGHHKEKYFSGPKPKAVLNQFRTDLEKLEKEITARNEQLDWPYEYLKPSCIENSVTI
#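 Purified human 12hLO at 150 nM in 25 mM Hepes, 0.01% Triton X-100, pH 7.0, preincubated 15 min at room temperature with compound. Reaction started with 40 uM arachidonic acid, 30 min at room temperature. Hydroperoxide measured by Fe-xylenol orange, 573/405 nm absorbance ratio.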
# HT1080 IDH1KD tx: qHTS for induction of synthetic lethality in tumor cells producing 2HG: qHTS for the HT-1080-IDH1KD cell line; HT-1080 IDH1 knockdown viability, ATP luminescence, 48 h; Potency, µM (top dose mostly 46.1 µM), inactives show top-dose activity, negative = toxicity, most hits filed as cytotoxic; 360,000 compounds, 2% hits;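 note: potency is the fitted concentration of half-maximal effect; 0% = DMSO wells and -100% = cell-free medium wells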
#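 HT-1080-IDH1KD cells (IDH1 knocked down), 750/well in RPMI with 5% FBS, treated with compound 48 h at 37 degrees C. Viability by CellTiter-Glo luminescence, normalised to DMSO and no-cell wells; concentration-response curves classed.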
# IL1B secr inh: qHTS for Inhibitors of Inflammasome Signaling: IL-1-beta AlphaLISA Primary Screen; THP-1 LPS/ATP IL-1B secretion, AlphaLISA, 16 h; active compounds read low; activity change, % at 57.5 µM; 360,000 compounds, 4.7% hits; AID 743279, 2014; in the data active = activity change below about -50%; inconclusive = mostly about -30% to -49%
#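 THP-1 cells pretreated 1 hr with compounds (up to 57.5 uM final), then stimulated with LPS (250 ng/mL final) plus ATP (1.25 mM final); secreted IL-1B measured by AlphaLISA after 16 hr, decreased signal indicating inhibition.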
# An asterisk follows results filed as active; ? = inconclusive; · = no result shown; [ ] = dose if it differs, or a comment. Unless noted, calls come from the whole dose curve; as a rule, active = well fitted curve in the direction sought with a large enough effect; inconclusive = small, poorly fitted or top-dose-only effect, or another doubt; inactive = no such curve, though single readings can be large; an effect the other way counts as inactive or inconclusive. Unless noted, % is set by controls: 0 for no effect and ±100 for the full control effect.
SMILES,DT40 TDP1 CPT,DT40 TDP1 no CPT,HT1080NT lethal,12-LOX inh,HT1080 IDH1KD tx,IL1B secr inh
CCOc1ncccc1C(=O)Nc1cc2c(cc1Br)OCCO2,21µM*,12µM*,-23%,?,?,19
CC(C)(C)NC(=O)CC1C[C@H](C(=O)N2CCOCC2)[C@@]2(C)c3[nH]c4ccccc4c3CCN2C1=O (stereo not given in full),-10%,-8%,2%,-18%,5%,2
CC(=O)Nc1n[nH]c(=S)s1,?,-32%,?,-22%,?,0
CCOC(=O)/C=C1\CN(Cc2cc(OC)c(OC)c(OC)c2)S(=O)(=O)c2ccc(C(F)(F)F)cc21,23µM*,12µM*,0%,-29%,-6%,-26
O=S(=O)(c1ccc(Br)cc1)c1nc(-c2cccs2)oc1SCc1ccccc1F,?,?,·,-11%,·,·
Cc1ccc(NC(=O)Nc2c(C)n(C)n(-c3ccccc3)c2=O)cc1C,16µM*,23µM*,23%,3%,18%,13
C=CCN(c1ccccc1)S(=O)(=O)c1cccc(C(=O)NCC(c2ccc(F)cc2)N2CCOCC2)c1 (stereo not given),13µM*,16µM*,1%,11%,-7%,4
O=C(Nc1cc(=O)[nH]c2nc(-c3ccccc3)nn12)c1ccccc1Cl,-20%,12µM*,9%,-3%,-1%,38
O=[N+]([O-])c1ccc(C=NN2CCNC2=S)o1,18µM*,21µM*,0%,?,-8%,65
CN(C)c1ccc(NCc2cccc(Br)c2)cc1,·,·,·,7.9µM*,·,·
COc1cccc(C(=O)N2CCCCC2c2nc(-c3cnccn3)n[nH]2)c1 (stereo not given),·,·,·,38%,·,·
CSc1nc(Nc2ccc(Cl)cc2)c(C#N)c(=O)[nH]1,1%,17%,-4%,6.3µM*,-7%,17
c1ccc(N2CCN(c3nccn4ccnc34)CC2)nc1,?,-25%,-3%,9%,-7%,-4
CNC(=O)[C@@H]1CN(C(=O)c2c[nH]c3ccccc23)C[C@H]1COC,·,·,·,17%,·,·
Cc1occc1C(=O)N1CCN(C(c2ccccc2)c2ccccc2)CC1,?,?,1%,-10%,0%,-14
COc1ccc(N=Cc2cc(Cc3ccccc3Cl)cc([N+](=O)[O-])c2O)cc1OC,?,26µM*,7%,·,0%,-4
O=C(Nc1ccc(N2CCN(C(=O)c3ccco3)CC2)cc1)c1ccccc1Br,?,?,1%,-4%,0%,-62*
O=C(CNS(=O)(=O)/C=C/c1ccccc1)OCC(=O)N1CCC(Cc2ccccc2)CC1,-11%,-29%,-3%,0%,0%,-84*
CCNC(=O)/C(C#N)=C/c1c(N2CCOCC2)nc2ccccn2c1=O,-13%,-23%,-8%,-12%,1%,-19
COc1ccc(CCNC(=O)C(=O)NCC(c2cccs2)S(=O)(=O)c2ccc(F)cc2)cc1 (stereo not given),?,23µM*,·,0%,·,·
CCOc1ccc(N(CC(=O)N2CC=C(c3ccccc3)CC2)S(=O)(=O)c2c(C)noc2C)cc1,?,?,0%,-6%,3%,-7
C=CCn1c(C)cc(C(=O)COC(=O)c2ccc(N)c([N+](=O)[O-])c2)c1C,18µM*,16µM*,1%,4%,-7%,-7
CCCCn1nc(C(=O)Nc2ccc(OCC(=O)N(C)C)cc2)c2ccccc2c1=O,·,·,·,20%,·,·
CC(=O)c1ccc(NC(=O)c2sc(-n3nc(C)c(Cc4ccc5c(c4)OCO5)c3C)nc2C)cc1,16µM*,16µM*,·,?,·,·
N#C/C(=C\c1ccccc1)C(=O)NCc1ccc(F)cc1,?,?,?,-16%,?,-98*
SMILES,DT40 TDP1 CPT,DT40 TDP1 no CPT,HT1080NT lethal,12-LOX inh,HT1080 IDH1KD tx,IL1B secr inh
O=C(Nc1ccc(Br)cn1)c1cnn2c1NC(=C1CC1)C=C2C(F)F,1%,-19%,·,·,·,·
CCN1CCc2[nH]c3ccccc3c2C1,-6%,-8%,6%,?,-4%,-9
CC1=NN(C(N)=S)C(=O)C1N=Nc1ccc(Cl)cc1Cl (stereo not given),-15%,?,-1%,0%,-5%,-6
Cc1ccc(NC(=O)CS(=O)(=O)c2nc(-c3ccc(C)cc3)cn2-c2ccc(C)cc2)cc1,21µM*,15µM*,·,-24%,·,·
COc1cc(OC)cc(-c2onc(C)c2C(=O)NCCCCc2ccccc2)c1,·,·,·,55%,·,·
CCN(CC)S(=O)(=O)c1cccc(C(=O)N[C@H](C(=O)NCc2ccccc2F)C(C)C)c1,?,?,14%,3%,2%,29
O=C(CSc1cnc2ccccc2n1)OCc1ccccc1,·,·,·,-7%,·,·
O=C(Nc1ccc(O)cc1)c1cc2n(n1)C(C(F)(F)F)CC(c1ccco1)N2 (stereo not given),9.2µM*,7.3µM*,?,0%,?,12
CCSc1nc2c(c(=O)[nH]c(=O)n2C)n1Cc1ccccc1Cl,·,·,·,32µM*,·,·
COc1ccc(-c2csc(Nc3ccccc3)[n+]2Cc2ccccc2)cc1,?,15µM*,-14%,-16%,-9%,-27
COc1ccccc1NC(=O)c1cnn(-c2ccccc2)c1-n1cccc1,18µM*,18µM*,·,-15%,·,·
COc1ccc2c(c1)CC/C(=C\c1ccc(SC)cc1)C2=O,·,·,·,-51%,·,·
Clc1ccc(C2=Nn3c(nnc3-c3cc(-c4ccccc4)n[nH]3)SC2)cc1,?,18µM*,-5%,10%,?,9
CCOc1ccc(NC(=O)c2sc3nc4n(c(=O)c3c2C)CCCC4)cc1,21µM*,13µM*,·,12%,·,·
Cc1cccc(NC(=S)N(C)Cc2cn(C)c3ccccc23)c1,26µM*,16µM*,-2%,-22%,-1%,-24
